In PubChem BioAssay AID488969 (Vanderbilt High Throughput Screening Facility, 2010):
In all, about 110,000 compounds were measured (“z-score”: median about -0.1, highest 2% from about 2 on). The sample holds the highest values, similar compounds and a random draw of the others, so the mix is not that of the screen. The source made the active and inactive calls.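 The calls were made as follows: active = z-score in the third read window above 3 or below -3; inactive = the rest.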

Biological target: Metabotropic glutamate receptor 8 (Rattus norvegicus) (UniProt P70579)
Sequence (P70579 whole entry, looked up): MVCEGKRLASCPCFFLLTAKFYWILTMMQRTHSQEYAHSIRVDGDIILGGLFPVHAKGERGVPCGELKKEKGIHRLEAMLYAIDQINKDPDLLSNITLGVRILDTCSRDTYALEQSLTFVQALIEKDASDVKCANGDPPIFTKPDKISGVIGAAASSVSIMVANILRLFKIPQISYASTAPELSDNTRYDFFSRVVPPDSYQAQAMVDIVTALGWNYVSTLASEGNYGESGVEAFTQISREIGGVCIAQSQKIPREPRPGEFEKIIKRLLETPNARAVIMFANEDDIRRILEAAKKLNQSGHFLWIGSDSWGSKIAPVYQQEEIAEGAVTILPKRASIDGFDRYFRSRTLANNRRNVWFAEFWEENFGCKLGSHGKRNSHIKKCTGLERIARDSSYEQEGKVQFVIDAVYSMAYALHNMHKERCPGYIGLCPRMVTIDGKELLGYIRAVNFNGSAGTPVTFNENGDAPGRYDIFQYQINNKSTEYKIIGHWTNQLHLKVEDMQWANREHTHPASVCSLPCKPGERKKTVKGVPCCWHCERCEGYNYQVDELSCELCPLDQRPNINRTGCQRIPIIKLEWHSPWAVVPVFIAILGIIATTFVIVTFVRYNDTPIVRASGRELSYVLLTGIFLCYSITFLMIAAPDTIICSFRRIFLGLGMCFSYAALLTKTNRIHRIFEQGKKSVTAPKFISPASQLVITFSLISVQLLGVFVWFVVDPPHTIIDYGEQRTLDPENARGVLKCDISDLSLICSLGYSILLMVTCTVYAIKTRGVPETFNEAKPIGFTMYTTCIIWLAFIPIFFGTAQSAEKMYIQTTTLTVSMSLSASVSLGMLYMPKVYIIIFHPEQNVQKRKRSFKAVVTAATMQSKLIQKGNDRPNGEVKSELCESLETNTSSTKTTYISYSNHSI
Assay: mGluR8 Gi/Go-coupled signaling modulation – cell-based, rat, thallium flux, HTS, primary screen (AID 488969)
Conditions: HEK293 rat mGluR8, GIRK (G protein-gated inwardly rectifying potassium channel) thallium flux, FluoZin2; at 10 µM; stronger effect = higher value; submaximal glutamate (EC20) added with thallium

Structure (SMILES) | z-score
Cc1cc(C)nc(N2CCCC(C(=O)NCCC3=CCCCC3)C2)n1 (stereo unspecified) | 0.000737
Cc1cc(C)nc(N2CCCC(C(=O)NCCc3cccc(F)c3)C2)n1 (stereo unspecified) | -0.0417
CCc1nc(SCC(=O)Nc2cc(C)on2)c2c(C)c(C)sc2n1 | -0.346
O=c1c2c3c(sc2nc2n1CCCCC2)CCCCC3 | 8.38 (active)
Cc1noc(/C=C/N(C)C)c1S(=O)(=O)N1CCCC(C(=O)NCc2ccc(F)cc2)C1 (stereo unspecified) | 2.21
COc1ccc(C(CC(=O)Nc2ccc(F)cc2)c2ccccc2)cc1 (stereo unspecified) | 1.4
Cc1cc2c(cc1C)NC(=O)CC(C(F)(F)C(F)(F)C(F)(F)F)=N2 | -0.139
CCc1cc(C(=O)NNC(=S)Nc2cccc(C)c2)cs1 | 7.17 (active)
O=C(Nc1nnc(CSCc2ccc(F)cc2)s1)c1ccc([N+](=O)[O-])cc1 | 2.51
Cc1sc2nc(CN3CCCCC3)nc(Cl)c2c1C | -0.502
Cc1nn(-c2ccccc2)c(C)c1/C=N/NC(=O)c1cc(-c2cccc3ccccc23)n[nH]1 | -0.481
Cc1ccc(NC(=S)NNc2ncc(C(F)(F)F)cc2Cl)cc1 | 2.19
O=C(CCl)N1c2ccccc2OCC1c1ccccc1 (stereo unspecified) | -0.994
CSc1ccc(/C=N/NC(=O)CNc2cccc3ccccc23)cc1 | 0.3
COc1ccc(N(C)S(=O)(=O)c2cccc(C(=O)OCC(=O)Nc3sc4c(c3C#N)CCCCC4)c2)cc1 | 0.379
CC(=O)c1ccc(NC2CC(O)C(O)CO2)cc1 (stereo unspecified) | 2.32
CN(C)CCN1C(=O)c2oc3ccccc3c(=O)c2C1c1cccc(Br)c1 (stereo unspecified) | 0.553
COc1ccc(NC(=S)Nc2ccc3nc(C)c(C)nc3c2)cc1 | -0.104
Cn1c(=O)n(C)c2cc(S(=O)(=O)N3CCOCC3)ccc21 | -0.185
O=C(CSc1nc2ccccc2c(=O)n1Cc1ccco1)NCc1ccco1 | -0.352
Clc1ccc(CNCCC2=CCCCC2)cc1 | 2.27
O=C1OCCC1Sc1nnc(-c2ccccc2)o1 (stereo unspecified) | -0.134

Structure (SMILES) | z-score
CCOC(=O)CC1C(=O)NCCN1C(=O)c1cc2c(=O)n3ccccc3nc2s1 (stereo unspecified) | -0.533
CCOC(=O)Cc1csc(NC(=O)c2ccc(NC(C)=O)cc2)n1 | 0.627
CSCC[C@H](NC(=O)OC(C)(C)C)c1nnc(SCC(=O)N(C)C)o1 | -0.106
CCn1c2ccccc2c2cc(NC(=O)C/C(C)=N/NC(=O)c3ccccc3N)ccc21 | -0.0756
COCCn1c(SCC(=O)Nc2ccc(N3CCOCC3)cc2)nc2ccccc21 | -0.228
CC(=O)N1c2ccccc2Oc2cc3ccccc3cc21 | -0.261
Cc1cc(NC(=O)CSc2nc3sc4c(c3c(=O)n2C)CCCC4)no1 | 0.943
CCCNC(=O)Cc1c(OC)ccc2cc(Br)ccc12 | 0.421
CC1CCc2c(sc(NS(=O)(=O)c3ccccc3)c2C(=O)OC(C)C)C1 (stereo unspecified) | 8.13 (active)
O=C(Nc1ccon1)c1ccc(Br)o1 | -0.216
FC(F)Oc1ccc(NC(=S)NCc2ccccc2)cc1 | 1.51
CC1=NN(C(N)=S)C(=O)C1N=Nc1ccccc1C (stereo unspecified) | 2.97
Fc1ccc(NC(=S)Nc2cccc(Cl)c2)cc1 | 1.26
COc1cc(C(=O)NCC(=O)N/N=C/c2cccs2)cc(OC)c1OC | -0.174
Cn1ncc(Cl)c1C(=O)Nc1ccncc1 | 0.243
COc1cc(OC)nc(NC(=O)CSc2nc3ccccc3o2)n1 | -0.294
Cc1ccc(C)c(S(=O)(=O)N2C(=S)NC(=O)C2C(C)C)c1 (stereo unspecified) | 0.0469
CCCCNC(=O)CSc1nc2cc(OC)c(OC)cc2c(=O)n1Cc1ccc(OC)cc1 | -0.298
O=C(Oc1ccnc2cc(Cl)ccc12)N1CCOCC1 | -0.719
Cc1ccc(C)c(NC(=S)N2CCC(c3nc4ccccc4s3)CC2)c1 | 0.656
Cc1ccc(-c2nnc(Nc3ccccc3)o2)cc1 | 1.1
CCSc1nnc(NC(=O)C(C)Sc2nc3ccccc3[nH]2)s1 (stereo unspecified) | 1.73

Structure (SMILES) | z-score
Fc1ccc(-c2nnc3ccc(N4CCc5ccccc5C4)nn23)cc1 | 2.89
COc1ccccc1C(=O)Nc1nnc(-c2ccc3c(c2)CCCC3)o1 | -0.536
CCOC(=O)c1c(-c2ccccc2)csc1NC(=O)c1nn(CC)cc1Br | -0.101
CCSc1nnc(NC(=O)c2ccc3ccccc3n2)s1 | 11.8 (active)
CCN(C(=O)c1cc2ccccc2oc1=O)c1cccc(C)c1 | 0.00276
CCOC(=O)Cc1csc(NC(=S)NC(=O)c2ccccc2C)n1 | 9.08 (active)
O=C1CCCc2c1cc(C(=O)NC1CCSC1=O)c(=O)n2-c1ccccc1 (stereo unspecified) | -0.276
CC(=O)N1CCN(c2ccc(NCc3ccc(C(C)C)cc3)cc2)CC1 | 2.03
O=c1c2c(-c3cccs3)csc2ncn1-c1ccccc1 | -0.0624
CCOC(=O)c1cnc(-c2ccccc2)nc1Oc1ccc(Cl)cc1 | -0.241
CCC(=O)Nc1cccc(NC(=S)NC(=O)c2ccc(Cl)cc2Cl)c1 | 0.0528
CN(Cc1ccccc1)C(=O)CCn1c(=O)oc2ccccc21 | 2.02
COc1ccc(/C=C(\C#N)C(=O)Nc2cccnc2)cc1 | -0.0907
Cc1ccc(-c2cnc(SCC(=O)N3CCCc4ccccc43)n2C)cc1 | -0.31
C=CCc1c(C)nc(C)nc1N/N=C/c1ccccc1 | -0.683
CCCn1nnc(NC(=O)COc2cc(C)ccc2C(C)C)n1 | 2.14
CCC(C)N=C1SCC(C)(/C=N/O)S1 (stereo unspecified) | -0.0708
O=C(Nc1nc(-c2ccc(Cl)s2)cs1)c1ccccc1 | 0.171
Fc1ccc(NC(=S)Nc2ccccc2OC(F)F)cc1Cl | 6.05 (active)
COc1ccc(-c2nnc(NC(=O)C3=COCCO3)o2)cc1 | 0.731
Cn1c(=O)c([N+](=O)[O-])c(NCc2ccccc2)c2ccccc21 | -0.608
COc1ccc(-c2csc(-c3cc4ccccc4oc3=N)n2)cc1 | -0.00953

Structure (SMILES) | z-score
Cc1cc(C)n(-c2nc3ccccc3nc2N2CCN(C(=O)c3ccc(Cl)cc3)CC2)n1 | -1.16
COc1ccccc1/C=C/C(=O)NC(=S)NC(C)C | 0.776
O=C(Nc1nnc(-c2ccco2)o1)c1cccc2ccccc12 | 0.259
COc1ccc(OC)c(CN(CCCN2CCOCC2)S(=O)(=O)c2ccc(NC(C)=O)cc2)c1 | -0.129
CCc1cccc(NC(=O)COc2ccccc2)c1 | 0.78
COc1ccccc1C(OC(=O)c1ccco1)C(=O)NC(C)(C)C (stereo unspecified) | -0.346
COc1ccc(OCC(=O)Nc2cc3oc4ccccc4c3cc2OC)cc1 | -0.347
Cc1nc(=S)c2ccccc2[nH]1 | 1.49
O=C(NC(=S)NCCN1CCOCC1)c1ccccc1Cl | -0.177
Cc1ccsc1/C=N/n1c(-c2ccccn2)n[nH]c1=S | -0.121
O=C(COc1ccc(Cl)cc1Cl)NNC(=S)Nc1ccc(F)cc1 | 7.82 (active)
Cc1ccccc1-c1nc(CN2CCC(C(=O)NCCCN3CC(C)CC(C)C3)CC2)c(C)o1 (stereo unspecified) | 2.43
Cn1ncc(Br)c1C(=O)N/N=C/c1cccc(OC2CSC2)c1 | -0.309
COC(=O)c1sc(Nc2ccccc2)nc1C | -0.75
COCCn1c(SCC(=O)c2ccc3c(c2)OCCO3)nnc1-c1ccoc1C | -0.231
COC(=O)c1ccc(Cl)c(NC(=O)CN(c2ccc3c(c2)OCO3)S(C)(=O)=O)c1 | 0.625
Cc1cc(Nc2ccccc2)n(-c2ccccc2)n1 | 0.00239
O=C(CN(Cc1ccc2c(c1)OCO2)C(=O)c1cnsn1)NC1CCCC1 | -0.186
COc1ccc(CCNC(=O)c2sc3ccccc3c2Cl)cc1OC | -0.565
O=C(CN1CCOCCOCCOCCOCC1)Nc1ccccc1 | 0.356
Cc1nc(/N=C(\N)NC(=O)c2ccccc2)nc2ccccc12 | 2.8
COc1cc2nc(-c3ccc(Br)o3)oc(=O)c2cc1OC | -1.58

Structure (SMILES) | z-score
COc1cccc(C(=O)OC2CCCN(C)C2)c1 (stereo unspecified) | -0.125
Cc1ccc(C(=O)c2ccccc2C(=O)O)c(O)c1 | 0.0184
CN(C)S(=O)(=O)N1CCN(C(=O)N(c2ccccc2)c2ccccc2)CC1 | -0.395
C=C(C)COc1ccc(-c2[nH]ncc2-c2ccccc2OC)c(O)c1 | 0.603
O=C(Cc1c(F)cccc1Cl)c1ccc(O)cc1O | 0.0496
CCOC(=O)c1c(N)sc(C(O)(C(F)(F)F)C(F)(F)F)c1-c1ccc(OC)cc1OC | -1.15
O=C(COC(=O)c1cccc(N2C(=O)c3ccccc3C2=O)c1)Nc1ccccc1 | 5.13 (active)
COc1ccc(/C(C)=N/NC(=O)c2ccc(CSc3cccc4cccnc34)cc2)cc1OC | -0.51
Cc1ccc(S(=O)(=O)NCCCN(C)C)cc1 | 2.95
CCOCC(=O)Nc1nnc(Cc2ccc(OC)cc2)s1 | -0.115
CC1(C)NC(=O)N(CC(O)CN2CCCCC2)C1=O (stereo unspecified) | 0.323
Cc1ccc(Nc2nc(N)c([N+](=O)[O-])c(N3CCCC(C)C3)n2)cc1C (stereo unspecified) | 2.26
CC(C)C(=O)Nc1ccc(-c2csc(-c3ccccc3)n2)cc1 | -0.165
CC(C)(C)Nc1nc(NN)nc(NC(C)(C)C)n1 | -0.766
CCOC(=O)c1nnn(-c2nonc2N)c1COc1ccc(F)cc1 | -0.0888
CCNC(=S)NNC(=O)c1csc2c1CCC(C)C2 (stereo unspecified) | 0.0328
CCOC(=O)C1CCN(C(=O)CN(c2ccc(OC)cc2)S(=O)(=O)c2c(C)nn(C)c2C)CC1 | -0.304
N#Cc1c(N)c(C(=O)c2ccccc2)n2c1CCCC2 | -0.142
